Source: PubChem BioAssay
The list is not random: actives were taken first. Their share in the collection is about 10%.
HP1b chromo inh: inhibitors of HP1-beta chromodomain binding to methylated histone tails; P83916; AlphaScreen HP1-beta / biotin-H3K9me3 peptide binding; Potency, µM (titrated, usually from 114 µM), for inactives: at the top dose activity change, negative = inhibition, most hits filed as inhibitors; 390,000 tested, 0.56% active; AID 540317; also: nearly all actives have a fitted effect of over 70% in size
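Compound inhibition of the preformed complex between 50 nM HP1-beta and 50 nM biotinylated H3K9me3 peptide was read by AlphaScreen. Buffer was PBS pH 7.4 with 0.01% Tween-20. Incubations ran 30 min at room temperature, with 10 ug/mL donor/acceptor beads.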
GLS inh: blocks human kidney-isoform glutaminase activity | O94925 | GLS enzymatic activity, qHTS titration | Potency, µM (doses to about 45.5 µM), for the others: top-dose activity change, negative = inhibition, actives largely listed as inhibitors | 410,000 tested, 0.21% active | AID 624170; also: % is scaled to controls: 0 for no effect and ±100 for the full control effect
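Coupled fluorescence readout: glutamate oxidase/HRP/Amplex Red detect glutamate formed by hKGA from L-glutamine (1 mM solution added). Buffer 45 mM KH2PO4 pH 8.2, 0.02% Tween-20; reads at t0 and 30 min RT.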
JMJD2A Tudor inh: inhibitors of human JMJD2A Tudor domain. O75164. 390,000 tested, 4.4% active. AlphaScreen JMJD2A-Tudor / H3K4me3 peptide binding. Potency, µM (titrated, usually from 114 µM), for the others: at the highest dose activity change, negative = inhibition, hits mostly inhibitors; also: % is scaled to controls: 0 for no effect and ±100 for the full control effect; nearly all actives have a fitted effect of over 50% in size
Target sequence (O75164 whole entry, looked up, the tested form may be a part): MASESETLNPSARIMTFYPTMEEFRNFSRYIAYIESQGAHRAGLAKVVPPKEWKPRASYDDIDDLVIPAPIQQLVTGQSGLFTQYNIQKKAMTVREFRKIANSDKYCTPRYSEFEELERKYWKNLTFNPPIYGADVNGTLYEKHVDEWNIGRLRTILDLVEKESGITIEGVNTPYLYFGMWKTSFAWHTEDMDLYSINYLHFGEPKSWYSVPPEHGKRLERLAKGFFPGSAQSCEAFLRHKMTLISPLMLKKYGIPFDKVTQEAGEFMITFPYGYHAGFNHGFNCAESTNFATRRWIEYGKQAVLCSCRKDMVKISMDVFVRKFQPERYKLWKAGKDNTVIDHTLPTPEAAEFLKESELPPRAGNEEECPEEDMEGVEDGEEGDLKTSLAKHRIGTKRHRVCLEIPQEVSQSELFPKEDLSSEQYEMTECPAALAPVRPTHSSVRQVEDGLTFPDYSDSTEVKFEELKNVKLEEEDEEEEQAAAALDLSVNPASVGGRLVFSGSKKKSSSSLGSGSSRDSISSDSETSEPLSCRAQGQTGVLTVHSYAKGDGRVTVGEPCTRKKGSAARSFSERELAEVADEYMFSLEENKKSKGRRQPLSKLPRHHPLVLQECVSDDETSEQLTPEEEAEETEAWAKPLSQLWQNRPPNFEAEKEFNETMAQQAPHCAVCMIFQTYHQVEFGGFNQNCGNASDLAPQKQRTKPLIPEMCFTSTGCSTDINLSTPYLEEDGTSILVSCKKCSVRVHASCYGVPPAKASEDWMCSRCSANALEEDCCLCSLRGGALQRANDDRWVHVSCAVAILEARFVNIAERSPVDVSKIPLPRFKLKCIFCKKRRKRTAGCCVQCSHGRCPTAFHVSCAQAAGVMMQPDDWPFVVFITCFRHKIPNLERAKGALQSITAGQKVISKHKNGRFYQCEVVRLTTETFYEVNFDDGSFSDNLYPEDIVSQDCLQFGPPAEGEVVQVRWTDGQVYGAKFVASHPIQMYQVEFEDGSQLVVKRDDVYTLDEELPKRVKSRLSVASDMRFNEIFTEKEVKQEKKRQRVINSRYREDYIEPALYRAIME
BAZ2B inh: blocks human BAZ2B; AlphaScreen BAZ2B-H3K14Ac peptide displacement; Potency, µM (top dose mostly 114 µM), for the others: at the highest dose activity change, negative = inhibition, hits mostly inhibitors; 360,000 tested, 4.4% active; also: % is scaled to controls: 0 for no effect and ±100 for the full control effect; nearly all actives have a fitted effect of over 60% in size
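AlphaScreen displacement: compounds (up to 110uM) incubated 30 min at room temperature with a preformed 50 nM BAZ2B/50 nM biotinylated H3K14Ac peptide complex in PBS pH 7.4 with Tween-20. Donor and acceptor beads at 10 ug/mL final added, 20 min light-protected before reading.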
G9a inh: inhibitors of human histone lysine methyltransferase G9a. 350,000 tested, 8.8% active. G9a H3K9 monomethylation, AlphaScreen, 2 h. Potency, µM (series often up to 102 µM), inactives show at the highest dose activity, negative = inhibition, actives largely listed as inhibitors. Q96KQ7; also: % is scaled to controls: 0 for no effect and ±100 for the full control effect; nearly all actives have a fitted effect of over 75% in size
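Signal arises when biotinylated H3K9 peptide, once monomethylated, bridges streptavidin donor and antibody-captured acceptor beads. Enzyme at 20 nM was preincubated 15 min with test compounds; peptide 500 nM and SAM 20 uM then reacted for 2 h.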
An asterisk follows results filed as active; ? = inconclusive; nt = no result given; [ ] = remark or other dose. Calls follow the shape of the dose curve; as a rule, active = well fitted curve in the direction sought with a large enough effect; inconclusive = small, poorly fitted or top-dose-only effect, or another doubt; inactive = no such curve, though single readings can be large; an effect the other way counts as inactive or inconclusive. Potency is read from the fitted curve at half-maximal effect.

SMILES	HP1b chromo inh	GLS inh	JMJD2A Tudor inh	BAZ2B inh	G9a inh
CCSCc1nc2ccccn2c1Br	40%	2%	-12%	?	13µM*
O=C(CNc1cccc(S(=O)(=O)N2CCOCC2)c1)N1CCc2ccccc21	27%	-2%	-13%	-20%	40µM*
Cc1nn2c3c(cnc2c1-c1ccc(F)cc1)C(=O)CC(c1ccccc1)C3 (stereo not given)	46%	3%	5%	-11%	21%[59 µM]
O=C(Cn1ncc2c([nH]c3ccccc32)c1=O)NCc1cccc(Cl)c1	17%	6%	-10%	-6%	-8%[59 µM]
COC(=O)C(CC(=O)c1ccc(C)cc1)n1nc(C)cc1C (stereo not given)	46%	-20%	1%	-28%	79µM*
CC(C)C[C@@H](CN)NC(=O)c1nc[nH]c1C(=O)N[C@@H](CC(=O)O)C(=O)CNC[C@H](C)NC(=O)c1nc[nH]c1C(=O)N[C@@H](CC(=O)O)C(=O)O	89%	-2%	89µM*	nt	nt
Cc1ccc(NC(=O)Cn2nc(C)c3nn(-c4ccc(Cl)cc4)c(C)c3c2=O)cc1F	16%[57 µM]	-1%	-18%	8%	17%[59 µM]
COc1cc([N+](=O)[O-])ccc1-c1ccc(/C=C2\C(=O)ON=C2c2ccccc2)o1	-28%[57 µM]	30%	?	nt	nt
O=C(NCC(c1ccco1)N1CCN(c2ccccc2)CC1)c1ccco1 (stereo not given)	17%	-1%	-12%	-32%	?
COc1cc(C=NNc2ccccc2)ccc1OC(=O)c1ccccc1	nt	3%	nt	nt	nt
CCc1nc2ccc(C(=O)Nc3cc(-c4ccccc4)ccc3OC)cn2c1N(C)Cc1nccs1	nt	4%	nt	nt	nt
COc1cc(-c2csc(N3CCOCC3)n2)cc(OC)c1OC	14%	-6%	-24%	?	56µM*
CNC(=O)c1c(NC(=O)C2=COCCO2)sc2c1CCN(C(=O)OC)C2	29%	0%	-12%	-9%	4%
CCn1nnnc1SCC(=O)N(C)C1CCS(=O)(=O)C1 (stereo not given)	42%	-10%	5%	9%	-12%[2.33 µM]
Fc1ccc(-c2csc(N3CCOCC3)n2)cc1	-3%	-5%	-17%	-23%	nt
CCN1/C(=C/C=C/c2oc3ccc(-c4ccccc4)cc3[n+]2CC)Oc2ccc(-c3ccccc3)cc21	-20%	0%	?	28µM*	nt
CC1CCCCN1CCn1c(=S)[nH]c2ncccc2c1=O (stereo not given)	-2%	29%	40µM*	-25%	?
COc1cn(-c2ccccc2)nc1C(=O)Nc1ccc(C)cc1Cl	23%	-3%	?	79µM*	?
Cn1c(=O)c2ncn(CC(=O)N/N=C/c3ccco3)c2n(C)c1=O	25%	-4%	-5%	-15%	-1%
COc1ccc2cc(CCNC(=O)c3ccco3)c(=O)[nH]c2c1	38%	-16%	-6%	0%	45µM*
CCCCN(C(=O)c1cc(Cl)nc2ccccc12)c1c(N)n(CCCC)c(=O)[nH]c1=O	23%	-1%	-31%	1%	56µM*
Cc1coc2c1C(=O)C(=O)c1c-2ccc2c1CCCC2(C)C	?	-4%	45µM*	7.9µM*	2.2µM*
O=S1(=O)CC(N2CC=CC2)CN1Cc1cn(Cc2cccc(C(F)(F)F)c2)nn1 (stereo not given)	nt	15%	nt	nt	nt
CCNC(=S)NS(=O)(=O)c1ccccc1	-31%	5%	40µM*	?	28µM*
Cc1ccccc1-n1nnnc1SCC(=O)Nc1ccc(N2CCN(C)CC2)cc1	38%	39%	?	-32%[57.1 µM]	50µM*
SMILES	HP1b chromo inh	GLS inh	JMJD2A Tudor inh	BAZ2B inh	G9a inh
O=C(Nc1ccc(C2=NCCN2)cc1)c1ccc(Cl)c(C(=O)Nc2ccc(C3=NCCN3)cc2)c1	nt	nt	nt	-23%	18µM*
C#CCOCCOCCOCCNc1nc(N2CCN(C(=O)C([C@@H](C)O)n3cc([C@@H](N)CCCCN)nn3)CC2)nc(N2CCN(C(=O)[C@H](CC(N)=O)n3cc(C(N)[C@@H](C)CC)nn3)CC2)n1 (stereo not given in full)	32%	-5%	?	nt	nt
Cn1c(SCC(=O)NC2CCCCC2)nnc1-c1ccccn1	24%	10%	2%	79µM*	28%
Nc1nn2c(-c3ccccc3)cc(=O)[nH]c2c1N=Nc1ccc(O)cc1	?	?	-28%	?	?
COc1ccc(COC[C@H](C)[C@H](O[Si](C)(C)C)[C@@H](C)[C@H]2OC(=O)[C@H]2C)cc1	25%	nt	-3%	nt	nt
CCn1c(=N)c(C(=O)NC2CCCCC2)cc2c(=O)n3cc(C)ccc3nc21	32%	3%	-5%	2%	-41%[59 µM]
O=c1c(CCc2ccccc2)nc2cnc(N3CCNCC3)nc2n1-c1ccccc1	nt	nt	nt	nt	-3%[0.501 µM]
CCOC(=O)N1CCN(S(=O)(=O)c2ccc(C(=O)Nc3sc4c(c3C(N)=O)CCN(CC)C4)cc2)CC1	22%	23%	-26%	?	50µM*
COC(=O)c1sc2nc3c(cc2c1N)COC(C)(C)C3	42%	2%	14%	-3%	50µM*
CCCCN(CC)C(=O)CSc1nc2ccccc2c(=O)n1Cc1ccco1	33%	3%	-25%	-4%	-5%[59 µM]
Cc1ccc(-c2nc3cnccn3c2Nc2ccc(C(C)C)cc2)o1	?	nt	45µM*	nt	nt
CCCCNc1c(-c2ccc(OC)c(SC(C)CC)c2)nc2cc(C)ccn12 (stereo not given)	1%	25%	?	nt	nt
CC(C)N(C(=O)[C@H]1CC(CC(=O)NCC23CC4CC(CC(C4)C2)C3)C(=O)N2CCc3c([nH]c4ccccc34)[C@]12C)C(C)C (stereo not given in full)	-12%	6%	?	nt	nt
CCN1CCN(C2=C(NS(=O)(=O)c3ccc(NC(C)=O)cc3)C(=O)c3ccccc3C2=O)CC1	30%	-9%	7%	?	?
COc1ccc(C(=O)N/N=C/c2cccc3cccnc23)cc1	27%	-9%	56µM*	20µM*	48%[12.7 µM]
CCCn1c(N)c(Sc2ccccc2[N+](=O)[O-])c(=O)n(CCC)c1=O	14%	-6%	11%	-1%	19%
C=CCOc1cccc(C2C(C(=O)c3ccc(C)o3)=C(O)C(=O)N2c2nccs2)c1 (stereo not given)	10%	9%	?	?	32µM*
Cc1ccc(/C=C/c2onc(C)c2S(=O)(=O)N2CCC(C(=O)NC(C)(C)C)CC2)cc1	30%	0%	-14%	-8%	3%
COc1cccc(C(=O)Nc2ccc(C)cc2)c1	41%	-4%	-6%	3%	8%[12.7 µM]
CC(C)C[C@@H](CN)NC(=O)c1nc[nH]c1C(=O)N[C@@H](C)C(=O)CNC[C@H](CC(C)C)NC(=O)c1nc[nH]c1C(=O)N[C@@H](CC(=O)O)C(=O)O	88%	-7%	79µM*	nt	nt
COc1cc(CN2CCCCCC2)cc(OC)c1	32%	2%	-6%	0%	13%
Cc1ccc(Cl)c(OC(=O)Cn2cnc3c2c(=O)n(C)c(=O)n3C)c1	39%	2%	-5%	1%	?
COc1ccc(N=C2NC(=O)S/C2=C\c2ccc(N(C)C)cc2)cc1	-18%	6%	-30%	-35%	-42%[59 µM]
CCOC(=O)COc1cc(Br)c(/C=N/Nc2ccccc2)cc1OC	27%	-14%	-24%	-1%	10µM*
Cc1ccc(N2CC3=C(C2=O)C(c2ccc(Br)cc2)NC(=O)N3C)cc1 (stereo not given)	37%	-1%	-7%	-24%	-5%[59 µM]
